In PubChem BioAssay AID743025 (Vanderbilt Specialized Chemistry Center, 2013):
Calls of active or inactive are those of the source.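 The calls were made as follows: active = IC50 below 10 µM at human M5 in a calcium flux test, acting as a negative modulator; inactive = the rest.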

The compounds below were run against Muscarinic acetylcholine receptor M5 (Homo sapiens) (UniProt P08912) (assay: M5 muscarinic receptor negative allosteric modulators, cell-based, single concentration, human M5 (AID 743025)). Conditions: CHO-K1 hM5, ACh EC80 calcium flux, Fluo-4; at 10 µM; hits give low values.
Muscarinic acetylcholine receptor M5 (Homo sapiens), sequence (P08912 whole entry, looked up): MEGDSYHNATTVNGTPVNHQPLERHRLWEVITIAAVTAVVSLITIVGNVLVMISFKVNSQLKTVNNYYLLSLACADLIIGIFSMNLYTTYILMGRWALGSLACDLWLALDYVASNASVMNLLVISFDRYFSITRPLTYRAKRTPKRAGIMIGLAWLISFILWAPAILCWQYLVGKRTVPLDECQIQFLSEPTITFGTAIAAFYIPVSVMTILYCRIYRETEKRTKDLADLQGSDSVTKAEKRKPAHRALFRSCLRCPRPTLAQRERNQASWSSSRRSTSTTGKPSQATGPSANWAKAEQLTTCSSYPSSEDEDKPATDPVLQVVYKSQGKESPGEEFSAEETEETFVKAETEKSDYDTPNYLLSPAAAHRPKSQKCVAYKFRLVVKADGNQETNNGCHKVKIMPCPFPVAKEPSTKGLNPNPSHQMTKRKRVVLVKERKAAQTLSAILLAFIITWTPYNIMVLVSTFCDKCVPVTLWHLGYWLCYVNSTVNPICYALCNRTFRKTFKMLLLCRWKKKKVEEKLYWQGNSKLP

Structure (SMILES)	activity remaining
O=C(Nc1ccccc1)N1CCN2C(=O)c3ccccc3C12c1ccccc1 (configuration not stated)	85.4% (inactive)
O=C(c1ccc(F)c(F)c1)N1CCN2C(=O)c3ccccc3C12c1ccc(O)cc1 (configuration not stated)	65.9% (inactive)
COc1ccc(C23c4ccccc4C(=O)N2CCN3C(=O)c2ccccn2)cc1 (configuration not stated)	66.1% (inactive)
O=C(c1ccc(OC(F)(F)F)cc1)N1CCCN2C(=O)c3ccccc3C12c1ccc(Cl)cc1 (configuration not stated)	76.4% (inactive)
O=C(c1ccc(F)cc1)N1CCCC1c1ccccc1 (configuration not stated)	87% (inactive)
O=C(c1ccccc1)c1ccccc1C(=O)N1CCN(C(=O)c2ccccc2)CC1	85.5% (inactive)
Cc1ccc(C(=O)N2CCN3C(=O)c4ccccc4C23c2ccc(C)cc2)cc1 (configuration not stated)	49.1% (active)
O=C(c1ccc(OC(F)(F)F)cc1)N1CCN2C(=O)c3ccccc3C12c1ccc(Cl)cc1 (configuration not stated)	1.2% (active)
O=C1c2ccccc2C2(c3ccccc3)N1CCN2C(=O)C1CC1 (configuration not stated)	86.4% (inactive)
Cc1ccc(C23c4ccccc4C(=O)N2CCN3C(=O)c2ccc(OC(F)(F)F)cc2)cc1 (configuration not stated)	6.55% (active)
CN(C)c1ccc(C(=O)N2CCN3C(=O)c4ccccc4C23c2ccc(Cl)cc2)cc1 (configuration not stated)	82.9% (inactive)
C[C@H]1CN(Cc2ccccc2)[C@]2(c3ccc(Cl)cc3)c3ccccc3C(=O)N12	73.1% (inactive)
COc1ccc(C23c4ccccc4C(=O)N2CCN3C(=O)c2ccccc2C)cc1 (configuration not stated)	49.9% (active)
Cc1ccc(C23c4ccccc4C(=O)N2CCN3C(=O)c2ccccc2)cc1 (configuration not stated)	53.2% (active)
O=C(c1ccccc1)N1CCCN2C(=O)c3ccccc3C12c1ccc(Cl)cc1 (configuration not stated)	82.5% (inactive)
O=C(c1ccc(F)c(F)c1)N1CCCN2C(=O)c3ccccc3C12c1ccc(Cl)cc1 (configuration not stated)	80.4% (inactive)
C=CCN1C[C@H](C)N2C(=O)c3ccccc3[C@@]12c1ccc(Cl)cc1	64.3% (inactive)
COc1ccc(C23c4ccccc4C(=O)N2CCN3C(=O)c2ccccc2)cc1 (configuration not stated)	73% (inactive)
O=C1c2ccccc2C(c2ccccc2)N1c1ccccc1 (configuration not stated)	82.3% (inactive)
Cc1ccc(C23c4ccccc4C(=O)N2CCN3C(=O)c2ccc(SC(F)(F)F)cc2)cc1 (configuration not stated)	10.9% (active)
O=C(c1ccc(OCc2ccccc2)cc1)N1CCN2C(=O)c3ccccc3C12c1ccccc1 (configuration not stated)	75.1% (inactive)
O=C1c2ccccc2C2(c3ccccc3)N1CCN2S(=O)(=O)c1cccc(C(F)(F)F)c1 (configuration not stated)	80% (inactive)
